These results are taken from PubChem BioAssay (NCATS).

Records with an inconclusive call do not appear. The source made the active and inactive calls. The call rests on the fitted dose curve; in most records, active means well fitted curve in the direction sought with a large enough effect; inconclusive means small, poorly fitted or top-dose-only effect, or another doubt; inactive means no such curve, though single readings can be large; an effect the other way counts as inactive or inconclusive.

The nature of assay [1]: OV-KATE Cancer Cell Toxicity qHTS against the NCATS CANVASS Library (AID 1347345). Further: potency means the concentration at half of the fitted maximal effect. In a few lines:
(§1)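 1000 cells/well seeded and rested 4 h at 37 °C before pin transfer of compounds in an 11-pnt series. Exposure 72 h at 37 °C/5% CO2; viability by CellTiter-Glo luminescence after 15 min at room temperature.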

Assay [2] in a line: OV-SAHO Cancer Cell Toxicity qHTS against the NCATS CANVASS Library (AID 1347348). Further: series mostly up to about 38 µM; nearly all actives have a fitted effect of over 55% in size. The method in brief:
as §1
For orientation: qHTS replaces the single test concentration by a dilution series.

Assay [3] is described as follows: SW1088 Cancer Cell Toxicity qHTS against the NCATS CANVASS Library (AID 1347350). Further: nearly all actives have a fitted effect of over 75% in size. Further: potency means the concentration at half of the fitted maximal effect. In a few lines: as §1
Assay [4] is described as follows: A2780 Cisplatin Sensitive Ovarian Cancer Cell Toxicity qHTS against the NCATS CANVASS Library (AID 1347353). Further: nearly all actives have a fitted effect of over 60% in size. The method in brief:
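A2780 cisplatin-sensitive cells (750 per well) were seeded, left 4 h at 37 °C, then pin-dosed in an 11-point series. After 72 h at 37 °C/5% CO2, viability was measured as ATPLite luminescence.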

Assay [5] can be described thus: HEK-293 Cancer Cell Toxicity qHTS against the NCATS CANVASS Library (AID 1347355). Further: nearly all actives have a fitted effect of over 65% in size. Further: potency means the concentration at half of the fitted maximal effect. On outcome: series mostly up to about 46 µM. The method in brief: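 Cells were seeded at 1000 per well and allowed to settle 4 hours at 37 degrees C before pin transfer of compounds as an 11-point series. Viability was read by CellTiter-Glo luminescence after 72 hours' exposure.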
A short description of assay [6]: HPAF-II 12hr Apoptosis Induction qHTS against the NCATS CANVASS Library (AID 1347358). In a few lines: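 HPAF-II cells (500/well, DMEM + 10% FBS) were exposed to compounds for 12 hours at 37 degrees C. Caspase-3/7 activity was then read by Caspase-Glo 3/7 luminescence after 15 min at room temperature.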
The nature of assay [7]: HEK293 24hr Apoptosis Induction qHTS against the NCATS CANVASS Library (AID 1347359). The method in brief:
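HEK293 cells, 500 per well, exposed to an 11-point compound series for 24 hours at 37 degrees C. Caspase 3/7 activity read by Caspase-Glo luminescence (DEVD substrate) after 15 min at room temperature.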

Assay [8] in a line: KB-8-5-11 Cancer Cell Toxicity qHTS against the NCATS CANVASS Library (AID 1347364). Further: nearly all actives have a fitted effect of over 75% in size. Further: potency means the concentration at half of the fitted maximal effect. In a few lines: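 KB-8-5-11 cells (500/well) in DMEM + 10% FBS were exposed to compounds in an 11-point qHTS series for 72 hr at 37C, 5% CO2. Viability was read by CellTiter-Glo luminescence.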
Assay [9] in a line: SDT Cancer Cell Toxicity qHTS against the NCATS CANVASS Library (AID 1347365).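 Further: SDT canine glioma cells 500 per well in 1536 well plates; series mostly up to about 46 µM; nearly all actives have a fitted effect of over 60% in size.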 The method in brief: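 SDT canine glioma cells (500 cells/well) were exposed to compounds in an 11-point series for 72 hr at 37C, 5% CO2; viability was read as ATP content by CellTiterGlo luminescence.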
Assay [10] is described as follows: G06 Cancer Cell Toxicity qHTS against the NCATS CANVASS Library (AID 1347368). Further: nearly all actives have a fitted effect of over 60% in size. In a few lines:
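G06 dog glioma cells seeded at 500 cells/well were exposed to compounds (11-point qHTS series) for 72 hr at 37C, 5% CO2; viability read as ATP content by CellTiterGlo luminescence.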

Assay [11] is described as follows: qHTS for Hypoxia signaling pathway (HIF-1) antagonists against the NCATS CANVASS Library (AID 1347374).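 Further: HRE-bla ME-180 cells stimulated with cobalt chloride to stabilize HIF-1alpha; series mostly up to about 38 µM; nearly all actives have a fitted effect of over 60% in size.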 The method in brief:
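HRE-bla ME-180 cells (2,000/well, 0.5% dialyzed FBS) were pre-incubated 5 h, then given an 11-point compound series plus CoCl2 (60 uM solution as added) for 17 h at 37C. CCF4 β-lactamase read (ex 405, em 460/530 nm) after 2 h at RT.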

Assay [12] in a line: DH5-alpha competent E. coli microbial cell viability qHTS against the NCATS CANVASS Library (AID 1347377). Conditions: outcome: dose series up to 46.1 µM unless noted. The method in brief: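 DH5-alpha E. coli suspension (0.9 OD culture diluted to 0.2 OD) exposed to compounds in an 11-point series, overnight at 37C, 5% CO2. Viability read as ATP by BacTiter-Glo luminescence after 20 min at room temperature.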

A short description of assay [13]: Inflammasome Signaling qHTS Counterscreen: IL-1-beta AlphaLISA counterscreen against the NCATS CANVASS Library (AID 1347381).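 Further: cell-free check with purified IL-1β in medium and no THP-1 cells; series mostly up to about 57 µM.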 In a few lines: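 To flag interference with the AlphaLISA read-out, a known amount of purified IL-1-beta (4 pg) replaced cell supernatant. Detection used anti-IL-1-beta acceptor beads, biotinylated antibody and streptavidin donor beads at room temperature.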

The nature of assay [14]: qHTS for Activators of p53 Stress Response Pathway screened against the NCATS CANVASS Library (AID 1347388). In a few lines:
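p53RE-bla HCT-116 cells (4000/well) were pre-incubated for 5 h, then treated with compound (11 points) for 16 h at 37C. After 2 h with CCF4, the 460/530 nm ratio gave reporter activation; CellTiter-Glo measured viability.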

A short description of assay [15]: qHTS for activators of Nrf2/ARE signaling pathway screened against the NCATS CANVASS Library (AID 1347391). Further: nearly all actives have a fitted effect of over 60% in size. In a few lines: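 ARE-bla HepG2 beta-lactamase reporter cells, 2000 cells/well, were preincubated 5 h, then exposed to compounds (11-point series) for 16 h at 37C. CCF4 fluorescence (ex 405, em 460/530 nm) after 2 h at room temperature.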
The nature of assay [16]: qHTS for inhibitors of Wild type Zika virus screened against the NCATS CANVASS Library (AID 1347396).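 Further: ATP luminescence of surviving cells so rescue from viral cell killing; series mostly up to about 46 µM.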 In a few lines:
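Vero 766 (African green monkey) cells, 1000 per well, attached overnight, then compounds were added in an 11-point series before wild-type Zika virus infection. After 72 h at 37C, cell viability was read as CellTiter Glo luminescence.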

Assay [17] can be described thus: qHTS for ATAD5 Agonist screened against the NCATS CANVASS Library (AID 1347367).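 Further: luciferase reporter driven by ATAD5 which rises upon DNA damage.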 The method in brief: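 HEK293T cells stably carrying an ATAD5-controlled luciferase reporter (2000 cells/well) attached for 5 hr, then received compounds in an 11-point series for 16hr at 37C. Luminescence was read after a 30 min room-temperature reagent step.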
Assay [18] is described as follows: qHTS for activators of dead-cell proteases activity screened against the NCATS CANVASS Library (AID 1347392).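 Further: luminescence from protease leaking out of membrane-damaged cells cleaving impermeant substrate; rising signal means more cytotoxicity.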 The method in brief:
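HepG2 cells, 2000/well, attached 18 h at 37C, then exposed to compounds (11-point qHTS) for 5 h. Dead-cell protease release read as luminescence from cell-impermeant AAF-aminoluciferin substrate after 15 min at room temperature.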

A short description of assay [19]: qHTS for inhibitors of ER calcium dysfunction: SERCaMP assay screened against the NCATS CANVASS Library (AID 1347393).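 Further: series mostly up to about 77 µM; lower secreted reporter signal means inhibitor of ER calcium depletion; nearly all actives have a fitted effect of over 40% in size.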 In a few lines:
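SH-SY5Y GLuc-SERCaMP, 1000 cells/well, 4 h attach; cpd 16 h, 37C/5% CO2; thapsigargin (added as 6x 600 nM) 4 h; coelenterazine; luminescence. Reduced reporter release = ER Ca stabilization.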

The target in assay [20] is Luciferin 4-monooxygenase (Photinus pyralis) (UniProt P08659). The assay can be described thus: Firefly luciferase counterscreen qHTS: Assay Interference Panel against the NCATS CANVASS Library (AID 1347363). Further: series mostly up to about 57 µM. The method in brief: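 Purified P. pyralis luciferase (0.04 ug/mL, 4x reagent) added to Tris-acetate buffer with 0.013 mM D-luciferin, 0.013 mM ATP and 13.3 mM Mg-acetate; compounds preincubated 15 min, then luminescence read after 5 min, RT.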
(The purpose of a counterscreen is to sort out artefacts and off-target activity.)

Luciferin 4-monooxygenase (Photinus pyralis), sequence (P08659 whole entry, looked up): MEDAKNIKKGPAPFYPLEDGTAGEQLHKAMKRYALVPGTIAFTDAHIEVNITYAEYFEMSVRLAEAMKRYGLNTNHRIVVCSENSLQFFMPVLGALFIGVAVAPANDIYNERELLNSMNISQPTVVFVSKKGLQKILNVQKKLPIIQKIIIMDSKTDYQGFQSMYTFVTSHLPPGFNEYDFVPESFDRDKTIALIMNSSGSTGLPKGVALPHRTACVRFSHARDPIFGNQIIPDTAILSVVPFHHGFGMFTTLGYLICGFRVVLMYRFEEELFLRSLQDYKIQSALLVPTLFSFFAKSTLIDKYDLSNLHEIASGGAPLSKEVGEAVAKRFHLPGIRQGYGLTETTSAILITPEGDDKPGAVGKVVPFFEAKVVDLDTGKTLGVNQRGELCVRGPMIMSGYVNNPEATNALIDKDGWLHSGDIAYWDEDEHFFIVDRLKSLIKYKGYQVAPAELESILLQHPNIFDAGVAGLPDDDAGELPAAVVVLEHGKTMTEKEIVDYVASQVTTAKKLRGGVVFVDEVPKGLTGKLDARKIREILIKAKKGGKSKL

Consider `C=C[C@]1(C)CC[C@@H]([C@H](C)C(=O)CC=C(C)C)O1`, for which the Potency entry in assay [1], in assay [2], in assay [3], in assay [4], in assay [5] and in assay [6] was “inactive” each time. Further, the Potency result in assay [7], in assay [8], in assay [9], in assay [10], in [11] and in assay [14] was “inactive” throughout. Moreover, the Potency result in assay [15] was “inactive”. In addition, the result in assay [12], in assay [13] and in assay [16] was inactive.
As for `COC1C(C)OC(OCC23C[C@@H]4[C@H](C)CC[C@H]4C4(C=O)CC2C=C(C(C)C)C34C(=O)O)[C@@H](O)[C@H]1O` (stereo partly specified), the Potency entry in assay [1], in assay [2], in assay [3], in assay [4], in assay [5] and in assay [8] was “inactive” in each case. For the same compound, the Potency result in [9], in assay [17], in assay [10], in assay [11], in [14] and in assay [15] was “inactive” throughout. The Potency result in [18] and in [19] was “inactive” throughout. Besides, the outcome in assay [12], in assay [13] and in [16] was inactive.
On to `C[C@@]12C[C@@H](C[C@@H]3C(=O)O[C@@H](c4ccoc4)[C@H](OC(=O)c4ccccc4)[C@@H]31)OC2=O`, for which the Potency entry in assay [1], in assay [2], in assay [3], in assay [4], in [5] and in [6] was “inactive” in each case. Further, the Potency entry in assay [7], in assay [20], in assay [8], in assay [9], in assay [17] and in [10] was “inactive” in each case. Moreover, the Potency result in assay [11], in [14], in assay [15], in assay [18] and in [19] was “inactive” throughout. The compound was classed as inactive in assay [12] and in assay [16].
For `C/C=C1/C2=CCCN3C(=O)O[C@H]([C@H]1O)[C@H]23`, the Potency entry in [1], in assay [2], in [3], in assay [4], in [5] and in assay [6] was “inactive” throughout. The Potency result in [7], in assay [9], in [17], in assay [10], in [11] and in assay [14] was “inactive” each time. In addition, the Potency entry in assay [15] and in assay [19] was “inactive” in each case. The call in assay [12], in [13] and in [16] was inactive.
On to `CN1CC[C@]23c4ccccc4N[C@H]1[C@]21CCN(C)[C@H]3Nc2ccccc21`, for which the Potency entry in assay [1], in assay [2], in [3], in assay [4], in [5] and in assay [6] was “inactive” in each case. Further, the Potency result in [7], in assay [20], in [8], in assay [9], in assay [17] and in [10] was “inactive” throughout. Also, the Potency result in assay [14], in assay [15] and in [19] was “inactive” each time. Further, the result in assay [12], in assay [13] and in assay [16] was inactive.
For the compound `C=C(Cl)[C@](Cl)(CBr)CC[C@@H](Br)C(C)(C)Cl`, the Potency was 10.6 µM (active) in [1], 2.98 µM (active) in [3], 9.35 µM (active) in [5] and 9.35 µM (active) in [8]. Also, the Potency entry in [2], in [6], in [7], in assay [20], in assay [17] and in [10] was “inactive” throughout. For the same compound, in assay [14], the Potency entry is “inactive”. For the same compound, the compound was called inactive in assay [12], in assay [13] and in assay [16].
